Bioassay records deposited in PubChem by National Center for Advancing Translational Sciences (NCATS).
HT1080 IDH1KD tx = toxicity to HT-1080 IDH1 knockdown cells (counter line) | actives 2% (n = 360,000) | Potency, µM (series often up to 46.1 µM), without a hit: at the top dose activity, negative = toxicity, hits mostly cytotoxic | AID 686971 | HT-1080 IDH1 knockdown viability, ATP luminescence, 48 h;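 also: potency is read from the fitted curve at half-maximal effect; 0% = DMSO wells and -100% = cell-free medium wells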
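HT-1080-IDH1KD cells (IDH1 knocked down), 750/well in RPMI with 5% FBS, treated with compound 48 h at 37 degrees C. Viability by CellTiter-Glo luminescence, normalised to DMSO and no-cell wells; concentration-response curves classed.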
HT1080-NT tox = kills 2HG-producing HT-1080-NT fibrosarcoma cells | Potency, µM (doses to about 46.1 µM), for the others: top-dose activity, negative = less viability, usual class: cytotoxic | HT-1080-NT fibrosarcoma viability, CellTiter-Glo ATP luminescence, 48 h | actives 1.6% (n = 360,000);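 also: NT is the 2HG producing partner of a matched IDH1 knockdown line; potency is read from the fitted curve at half-maximal effect; 0% = DMSO-treated cells and -100% = media-only wells without cells; nearly all actives have a fitted effect of over 55% in size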
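Fibrosarcoma NT cells, 750 per well in 5% FBS RPMI, were exposed to compound for 48 hours. Viability: CellTiter-Glo luminescence.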
ELG1 repair inh = ELG1-dependent DNA repair inhibition; HEK293T ELG1-luciferase reporter, luminescence, 16 h; DNA damage induced by 5-fluorouridine; Potency, µM (top dose mostly 46.1 µM), for inactives: at the highest dose activity change, negative = inhibition, most hits filed as inhibitors; actives 2.3% (n = 330,000); also: potency is read from the fitted curve at half-maximal effect; nearly all actives have a fitted effect of over 55% in size
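5-Fluorouridine DNA damage + compound/DMSO, 2,000 cells/well, 16 h, 37 °C/5% CO2. ONE-Glo, 30 min RT, luminescence. Readout = decrease in reporter signal.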
TDP1 cell CPT = growth inhibition of DT40 Tdp1-/-;hTDP1 cells with camptothecin (screen for TDP1 inhibitors); actives 12% (n = 420,000); chicken DT40 Tdp1-/-;hTDP1 cells + 20 nM CPT, ATP luminescence, 48 h; Potency, µM (doses to about 46.2 µM), without a hit: at the highest dose activity change, negative = growth inhibition, usual class: inhibitors; also: potency is read from the fitted curve at half-maximal effect; nearly all actives have a fitted effect of over 55% in size
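Cell growth measured by CellTiter-Glo luminescence after a minimum 48 h, 37 C compound exposure with 20 nM CPT in Tdp1-knockout DT40 cells stably expressing hTDP1, seeded 400/well; qHTS titration format.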
IL-1B inflam inh = blocks inflammasome-driven IL-1 beta release | actives 4.7% (n = 360,000) | activity change, % at 57.5 µM | THP-1 LPS/ATP IL-1B secretion, AlphaLISA, 16 h; active compounds read low | AID 743279; in the data active = activity change below about -50%; inconclusive = mostly about -30% to -49%
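THP-1 cells pretreated 1 hr with compounds (up to 57.5 uM final), then stimulated with LPS (250 ng/mL final) plus ATP (1.25 mM final); secreted IL-1B measured by AlphaLISA after 16 hr, decreased signal indicating inhibition.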
DT40 TDP1 no CPT = qHTS for Inhibitors of human tyrosyl-DNA phosphodiesterase 1 (TDP1): qHTS in cells in absence of CPT; DT40 Tdp1-/- hTDP1 cells, no CPT, ATP luminescence, 48 h; Potency, µM (titrated, usually from 46.2 µM), inactives show top-dose activity change, negative = growth inhibition, usual class: inhibitors; actives 15% (n = 420,000); AID 686978, 2013; also: potency is read from the fitted curve at half-maximal effect; nearly all actives have a fitted effect of over 55% in size
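Chicken DT40 Tdp1-/- cells stably complemented with human TDP1 were seeded at 400 cells/well with DMSO in place of 20 nM camptothecin. After compound pinning, cells grew at least 48 hr at 37 °C; viability read by CellTiter-Glo luminescence.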
* = called active by the depositor; u = inconclusive; x = no result given; [ ] = remark or other dose. Hits are enriched below; roughly 19% of the tested compounds scored in any of these assays. Unless noted, calls follow the shape of the dose curve; as a rule, active = well fitted curve in the direction sought with a large enough effect; inconclusive = small, poorly fitted or top-dose-only effect, or another doubt; inactive = no such curve, though single readings can be large; an effect the other way counts as inactive or inconclusive. Unless noted, % is scaled to controls: 0 for no effect and ±100 for the full control effect.

SMILES	HT1080 IDH1KD tx	HT1080-NT tox	ELG1 repair inh	TDP1 cell CPT	IL-1B inflam inh	DT40 TDP1 no CPT
COc1ccccc1C(=O)NNC(=S)NC(=O)c1cccs1	x	x	1.0%	x	x	x
CS(=O)(=O)N1CCC2(CC1)CN(c1ccccc1)C2	x	x	x	-16.8%	x	u
Cc1ccc2[nH]c(=O)c(CN(Cc3cccs3)C(=S)NCc3ccco3)cc2c1	-16.9%	-1.2%	u	u	0.0	16.4µM*
N#Cc1ccc(CN2CCC3(CC2)CCN(C(=O)c2csnn2)CC3)cc1	x	x	x	-2.2%	x	u
CC(=O)N1CCc2cc(S(=O)(=O)NC(Cc3ccccc3)C(=O)NCc3ccccc3)ccc21 (stereo not drawn)	x	x	x	1.0%	x	6.5%
CC(C)c1ccccc1NC(=O)C(Cc1c[nH]c2ccccc12)NC(=O)OC(C)(C)C (stereo not drawn)	x	x	x	18.4µM*	x	u
Cc1cc(C)cc(NC(=O)Cn2c(=O)oc3cc(S(=O)(=O)N4CCCC4)ccc32)c1	x	x	x	u	x	20.6µM*
COc1ccc(CCNC(=S)NC(=O)c2ccc(Br)cc2)cc1OC	-4.9%	1.4%	u	u	22.9	u
CCOC(=O)c1cc(-c2ccccc2)n(CC2CC(c3ccc(OC)cc3)=NO2)n1 (stereo not drawn)	0.4%	-1.1%	u	23.1µM*	2.0	23.1µM*
N#Cc1cccc(-c2cc(NCc3cccs3)ncn2)c1	x	x	x	-29.5%	x	u
Cn1c(=O)c2c3c(sc2n2c(SCC(=O)c4ccccc4)nnc12)COC(C)(C)C3	x	x	6.2%	x	x	x
COC(=O)[C@H](C(C)C)N(Cc1ccccc1)S(=O)(=O)CCN1CCN(c2ccccc2)CC1	-11.4%	2.2%	u	u	19.4	u
CCOC(=O)C1=C(C)NC(C)=C(C(=O)OCC)C1C(=O)OCC(=O)NC1CCCCC1	-15.2%	1.7%	10.3µM*	25.9µM*	u	23.1µM*
CC(C)CC(=O)OC1C(N2CCOCC2)c2c(ccc(/C=C/C(=O)N3CCOCC3)c2O)OC1(C)C (stereo not drawn)	3.7%	7.7%	16.4µM*	u	14.3	u
O=C(CSc1nc2c([nH]c3ccccc32)c(=O)n1-c1ccccc1)Nc1ccc(Cl)c(Cl)c1	x	x	x	8.2µM*	x	10.3µM*
CN(c1ccc(C(=O)N2CCCCCC2)cc1)S(=O)(=O)c1ccccc1	-0.7%	2.0%	20.5%	13µM*	13.7	8.2µM*
c1coc(-c2cnc3ccccc3n2)c1	12.5%	5.5%	x	22.9%	-11.5	-1.6%
COc1cc(/C=C/c2onc(C)c2[N+](=O)[O-])cc(OC)c1OC	11.2%	-1.2%	x	6.8%	13.9	-20.6%
COC(=O)[C@]12CCCCC=C1N(Cc1ccc3c(c1)OCO3)C(=O)[C@H](CC(=O)N1CCN(C(=O)c3ccco3)CC1)C2	14.1%	22.5%	x	u	-55.9*	u
COc1ccc(S(=O)(=O)N(CC(=O)NCCSc2ccc(C)cc2)c2ccc(C)cc2)cc1	x	x	x	18.4µM*	x	23.1µM*
COc1ccc(C(NC(=O)C2CCN(CCOc3ccc(Cl)cc3Cl)CC2)c2ccccn2)cc1 (stereo not drawn)	20.6µM*	23.1µM*	x	u	-56.4*	23.1µM*
